Source: PMC4336329 (PLoS ONE, 2015)
Screen size: about 310,000 compounds; about 14,000 (4.5%) showed an effect of 50% or more. Effects have a minus sign here. The sample holds strong results, similar compounds and a random draw of the others, so the mix is not that of the screen.

molecular target: human ether-à-go-go-related gene (hERG) potassium channel (human, UniProt Q12809); test: primary screen, population patch clamp on CHO cells stably expressing hERG; higher = less effect of the substance
Sequence (Q12809 whole entry, looked up): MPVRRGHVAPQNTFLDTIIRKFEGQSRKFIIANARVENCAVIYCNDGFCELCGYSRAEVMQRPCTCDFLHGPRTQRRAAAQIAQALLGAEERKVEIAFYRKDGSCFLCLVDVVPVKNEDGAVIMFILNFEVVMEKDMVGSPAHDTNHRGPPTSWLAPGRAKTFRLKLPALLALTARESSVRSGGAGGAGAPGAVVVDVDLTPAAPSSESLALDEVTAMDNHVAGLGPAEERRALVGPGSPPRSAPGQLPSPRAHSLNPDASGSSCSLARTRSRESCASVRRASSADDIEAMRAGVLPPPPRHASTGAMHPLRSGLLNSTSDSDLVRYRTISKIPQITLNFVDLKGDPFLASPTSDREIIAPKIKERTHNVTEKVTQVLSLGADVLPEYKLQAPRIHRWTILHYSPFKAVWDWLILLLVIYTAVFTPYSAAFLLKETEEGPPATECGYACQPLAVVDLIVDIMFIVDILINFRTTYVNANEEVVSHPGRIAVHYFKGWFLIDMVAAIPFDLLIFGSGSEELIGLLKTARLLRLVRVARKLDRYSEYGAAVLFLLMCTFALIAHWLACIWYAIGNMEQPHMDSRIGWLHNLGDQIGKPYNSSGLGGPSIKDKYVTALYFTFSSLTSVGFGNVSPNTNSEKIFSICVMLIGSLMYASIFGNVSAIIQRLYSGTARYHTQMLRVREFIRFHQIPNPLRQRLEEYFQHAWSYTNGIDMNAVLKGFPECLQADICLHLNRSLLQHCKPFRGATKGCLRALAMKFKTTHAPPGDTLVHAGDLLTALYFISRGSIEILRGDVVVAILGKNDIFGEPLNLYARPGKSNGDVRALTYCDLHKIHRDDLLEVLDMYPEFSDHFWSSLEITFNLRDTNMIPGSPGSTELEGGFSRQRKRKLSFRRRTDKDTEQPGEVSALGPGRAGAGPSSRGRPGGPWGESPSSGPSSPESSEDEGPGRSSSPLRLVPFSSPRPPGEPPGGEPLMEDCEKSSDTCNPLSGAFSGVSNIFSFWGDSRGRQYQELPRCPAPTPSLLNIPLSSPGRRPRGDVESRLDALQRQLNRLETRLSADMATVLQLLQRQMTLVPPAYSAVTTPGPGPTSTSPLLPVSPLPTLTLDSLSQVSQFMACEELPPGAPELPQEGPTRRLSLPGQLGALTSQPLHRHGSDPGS
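Note: peak tail current of the secondary pulse compared with the same well before compound.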

Compound | hERG current change (%, negative = inhibition) at 10uM [%]
CCOc1ccc(NS(=O)(=O)c2ccc(C(=O)NCC3(N(C)C)CCCCC3)cc2)cc1 | -8.13
Cc1ccc(S(=O)(=O)c2cc3c(=O)n4ccccc4nc3n(C3CCCCC3)c2=N)cc1 | -5.93
COc1ccc(CCNC(=O)C2CC2)cc1OC | -18.3
Oc1c(Cl)cc(Cl)cc1/C=N/c1nccs1 | -11.8
Cc1cccc(NC(=O)CSc2nnc(-c3cc(C)[nH]n3)n2N)c1 | -29.1
O=C(CN(C(=O)c1ccccc1Cl)N1C(=O)C2C3C=CC(C3)C2C1=O)c1cccs1 (centres unmarked) | 7.25
O=C(NCCCN1CCCCCC1)c1cc2c(=O)oc3ccccc3c2s1 | -60.5
O=C(O)c1ccc(NS(=O)(=O)c2ccc3c(c2)OCCCO3)cc1 | 4.23
COc1ccc(CCNC(=O)c2cccc(S(=O)(=O)NC(C)c3ccccc3)c2)cc1 (centres unmarked) | 6.04
CCOC(CNC(=O)c1ccc2c(c1)ncn2-c1ccccc1OC)OCC | 2.14
Cc1cc(C)c2cc(C(=O)N3CCC(N4CCCCC4)CC3)[nH]c2c1 | -69.2
O=C(NCc1c(Cl)cccc1Cl)c1ccc2nnsc2c1 | 8.96
CN1CC(=O)N=C1N | 8.56
CC1=C(C(=O)OC(C)C)C(c2ccc(F)cc2)NC(=O)N1 (centres unmarked) | -5.4
CC(C)COC(=O)c1ccc(NC(=O)C2C3CCC(C3)C2C(=O)O)cc1 (centres unmarked) | 7.41
CNC(=O)OCc1cccc(COC(=O)NC)n1.Cl | 27.2
COC(=O)c1cn(C(=O)c2ccccc2F)nc1N | -5.96
Cc1ccc(S(=O)(=O)N(CC(=O)NCc2ccccn2)c2ccc(Cl)cc2)cc1 | -29.7
Cc1oc2ccc(O)c(CN(C)C)c2c1C(=O)c1ccccc1 | -42.4
O=C(CC1C(=O)NCCN1Cc1ccccc1C(F)(F)F)NCCN1CCCCC1=O (centres unmarked) | 16.9
O=C(CSc1ccc(Br)cc1)N1CCN(C(=O)c2ccco2)CC1 | -62.4
O=C(Nc1ccc(F)cc1)Nc1ccc2ccccc2n1 | 14.2
O=C(NC(NNc1ccc([N+](=O)[O-])cc1)(C(F)(F)F)C(F)(F)F)c1ccc(F)cc1 | -2.67
Cc1cc(C)cc(-n2ccnc2SCC(=O)Nc2ccc3c(c2)OCCO3)c1 | -14.2
CS(=O)(=O)Nc1ccc(C(=O)NCCSCc2c(F)cccc2Cl)cc1 | -57.7
NC(=O)NC(CC(=O)N1CCc2ccccc2C1)c1ccc(Cl)cc1 (centres unmarked) | 2.09
